MazF activator: activators of E. coli MazEF toxin-antitoxin RNase, primary screen, biochemical, fluorescence, uHTS | FAM/BHQ RNA-DNA oligo cleavage fluorescence, 5 h | activation, % at 20 µM | 0.32% of 350,000 active | AID 504720, 2011; in the data active means activation above about 50%
Target sequence (P0AE70 whole entry, looked up): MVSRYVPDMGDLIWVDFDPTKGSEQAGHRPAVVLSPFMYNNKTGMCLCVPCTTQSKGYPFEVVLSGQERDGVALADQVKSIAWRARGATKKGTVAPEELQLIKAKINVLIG
DUSP3 inh: VHR1 phosphatase inhibitors, primary screen, biochemical, absorbance, uHTS; Dual specificity protein phosphatase 3 (Homo sapiens), P51452; recombinant VHR phosphatase, pNPP absorbance; inhibition, % at 13.3 µM; 0.52% of 290,000 active; in the data active means inhibition above about 50%
Target sequence (P51452 whole entry, looked up): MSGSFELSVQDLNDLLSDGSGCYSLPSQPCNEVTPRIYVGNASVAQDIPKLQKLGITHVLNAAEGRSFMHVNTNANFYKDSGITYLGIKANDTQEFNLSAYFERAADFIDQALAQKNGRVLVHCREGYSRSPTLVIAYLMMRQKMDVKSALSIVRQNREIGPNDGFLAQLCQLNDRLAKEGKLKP
PrPC surface inh: inhibitors of human cell surface prion protein PrPC, primary screen, cell-based, TR-FRET. Major prion protein (Homo sapiens), P04156. TR-FRET read-out. inhibition, % at 13.8 µM. 0.43% of 370,000 active; in the data active means inhibition above about 24%
Y pestis TopoI: Yersinia pestis topoisomerase I inhibitors, primary screen, biochemical, cleavage product accumulation, plate reader, single point; activity, % at 10 µM; AID 504884, 2011; DNA topoisomerase I (Yersinia pestis CO92); 0.064% of 360,000 active; Y. pestis Topo-I cleavage product accumulation; in the data active means activity above about 50%, passing the limit was not always enough
CCHF vOTU inh-1: CCHFV vOTU protease inhibitors, primary screen, biochemical, Pep-AMC substrate, fluorescence. Crimean-Congo hemorrhagic fever virus L polyprotein viral ovarian tumor (vOTU) protease …. inhibition, % at 11.5 µM. 0.55% of 370,000 active. AID 651958, 2012
Vc quorum ag: inducers of Vibrio cholerae quorum light production without autoinducers, primary screen, BH1578 luxS cqsA deficient, single point; 0.16% of 350,000 active; V. cholerae BH1578 lux reporter, luminescence, 6 h; activation, % at 18.7 µM; in the data active means activation mostly above about 9.7%, no sharp cut-off
CCHF vOTU inh-2: CCHFV vOTU protease inhibitors, confirmation, biochemical, Pep-AMC substrate, fluorescence; shares compounds with CCHF vOTU inh-1; Recombinant CCHFV vOTU; inhibition, % at 11.5 µM; 17% of 1,900 active; AID 686976, 2013
Each line names hits and unclear results; the compound was inactive in the other large screens (follow-up assays come after a bar, where shown). Most compounds without a hit are left out; they make up all but 1.8% or so of the library. Unless noted, no stated cut-off is given here; in the data, active means inhibition above about 30%; inactive means the rest.

NC(c1ccc(F)c(F)c1)c1nc(-c2cc(F)cc(F)c2)cs1 (centres undefined)	none (no result: MazF activator, DUSP3 inh)
C[n+]1cccc2cccc([O-])c21	CCHF vOTU inh-1 58 | CCHF vOTU inh-2 96
Cc1ccccc1S(=O)(=O)N1[C@@H](c2ccc(Br)cc2)C(C(=O)O)=CC[C@H]1c1ccc(Cl)cc1	CCHF vOTU inh-1 45 (no result: DUSP3 inh) | CCHF vOTU inh-2 inactive
Cc1nc2ccccc2c2oc(C(=O)N3CCC(N4CCCCC4)CC3)cc12	none (no result: PrPC surface inh, CCHF vOTU inh-1)
CN(Cc1nccs1)C(=O)C1CCC(=O)N(CCCc2ccccc2)C1 (centres undefined)	none
Cc1ccc(-n2ncc3c2CCCC3NC(=O)CCc2c(C)noc2C)cc1C (centres undefined)	none
C=CCOc1c(Cl)cc(CNc2ccc(N(C)C)cc2)cc1OC	CCHF vOTU inh-1 69 | CCHF vOTU inh-2 inactive
Cc1ccc(S(=O)(=O)NC(=O)C2(C)CCN2C(=O)CC2CCCCC2)nc1 (centres undefined)	none (no result: MazF activator, DUSP3 inh)
O=S(=O)(NCC(c1cccnc1)N1CCN(Cc2ccccc2)CC1)c1cc(F)ccc1F (centres undefined)	none
COc1ccc(C(O)c2nc(-c3ccccc3C)cs2)cc1 (centres undefined)	CCHF vOTU inh-1 34 (no result: MazF activator, DUSP3 inh) | CCHF vOTU inh-2 inactive
COc1ccc(NC2=C(NCCO)C(=O)c3ccccc3C2=O)cc1	CCHF vOTU inh-1 88 | CCHF vOTU inh-2 57
O=C(Nc1cc(Sc2nc3ccccc3s2)cc([N+](=O)[O-])c1)c1ccccc1	none
COc1cc(CN2CCCC(C(=O)N3CCc4ccccc4C3)C2)cc(OC)c1OC (centres undefined)	none
CCCCn1c(N)c(N(CC(C)C)C(=O)CSc2nn(-c3ccc(F)cc3)c(=S)s2)c(=O)[nH]c1=O	CCHF vOTU inh-1 38 (no result: DUSP3 inh) | CCHF vOTU inh-2 inactive
Cc1ccccc1-c1nc(CS(=O)(=O)CC(=O)NCCc2ccccc2)c(C)o1	CCHF vOTU inh-1 39 | CCHF vOTU inh-2 inactive
Cc1ccc(NC(=O)CN2C(=O)S/C(=C\c3cccn3-c3cccc(C(=O)O)c3)C2=O)cc1C	none (no result: DUSP3 inh)
Cc1ccc(-n2nnnc2SC(C)C(=O)NCC(=O)Nc2ccc(F)c(F)c2F)c(C)c1 (centres undefined)	none
CCOC(=O)C1=C(Cc2ccc(C)cc2)C(=O)c2ccccc2C1=O	CCHF vOTU inh-1 96 (no result: MazF activator, Y pestis TopoI, Vc quorum ag) | CCHF vOTU inh-2 inactive
C#CCOc1ccc(/C=C2/C(=O)N(c3cccc(C(=O)O)c3)N=C2C)cc1OC	CCHF vOTU inh-1 35 | CCHF vOTU inh-2 inactive
N#CC1=C(N)Oc2cc(O)ccc2C1c1cccs1 (centres undefined)	none
COc1ccc(Cc2nc(-c3cccs3)no2)cc1OC	CCHF vOTU inh-1 31 | CCHF vOTU inh-2 inactive
CC1CCN(S(=O)(=O)N2CCCC(C(=O)NCc3ccccc3Cl)C2)CC1 (centres undefined)	none
Cc1csc(NC(=O)C2CC(=O)N(c3ccc4c(c3)OCCO4)C2)n1 (centres undefined)	none (no result: DUSP3 inh)
CN(C)c1ccc(C=Nc2ccc(N(C)C)cc2)cc1	CCHF vOTU inh-1 68 | CCHF vOTU inh-2 inactive
O=C(O)CSc1cc(NS(=O)(=O)c2ccc(Cl)cc2)c2ccccc2c1O	CCHF vOTU inh-1 104 | CCHF vOTU inh-2 95
COc1ccc(C(O)c2nc(-c3ccc4ccccc4c3)cs2)cc1 (centres undefined)	CCHF vOTU inh-1 39 (no result: MazF activator, DUSP3 inh) | CCHF vOTU inh-2 inactive
CN1CCc2nc(SCC(=O)Nc3ccc(OC(F)(F)F)cc3)c(C#N)c(-c3cccs3)c2C1	CCHF vOTU inh-1 35 | CCHF vOTU inh-2 inactive
Cc1ccc(CN2CCCN(Cc3ccc(C)cc3)S2(=O)=O)cc1	none
O=C(Nc1ccc(F)c(Cl)c1)C1CCCN(C2=NS(=O)(=O)c3ccccc32)C1 (centres undefined)	none (no result: DUSP3 inh)
COc1ccc(OCc2cc(C(=O)NC3CCOCC3)no2)c2ccccc12	CCHF vOTU inh-1 61 | CCHF vOTU inh-2 inactive
Cc1ccccc1C(=O)N(C)[C@H]1C[C@H]2c3[nH]c4c(-c5ccccc5)cccc4c3CCN2C[C@H]1[C@H](C)O	none (no result: MazF activator, DUSP3 inh, Y pestis TopoI, Vc quorum ag)
C=CCOc1ccc(CNc2ccc3[nH]c(=O)[nH]c3c2)cc1OC	none
CCCCCN1CCCCC(NC(=O)c2cccc(F)c2)C1=O (centres undefined)	none (no result: MazF activator, DUSP3 inh, Y pestis TopoI, Vc quorum ag)
CCOC(=O)C1CCN(C(=O)c2cccc(S(=O)(=O)N3c4ccccc4CC3C)c2)CC1 (centres undefined)	none (no result: DUSP3 inh)
Nc1cc(S(=O)(=O)O)cc([N+](=O)[O-])c1O	CCHF vOTU inh-1 31 | CCHF vOTU inh-2 inactive
CN(C)c1ccc(NC(=O)COC(=O)c2cc(=O)c3ccccc3o2)cc1	CCHF vOTU inh-1 35 | CCHF vOTU inh-2 inactive
Cc1cc(C(=O)OCC(=O)N2CCOCC2)c2ccccc2n1	CCHF vOTU inh-1 34 | CCHF vOTU inh-2 inactive
O=C(CCn1c(=O)oc2ccc(Cl)cc21)NCCCN1CCOCC1	none
O=S(=O)(Nc1cc(Sc2cccc3cccnc23)c(O)c2ccccc12)c1ccc(F)cc1	CCHF vOTU inh-1 83 (no result: Y pestis TopoI, Vc quorum ag) | CCHF vOTU inh-2 inactive
Nc1ccc2cc3ccc(N)cc3nc2c1	CCHF vOTU inh-1 53 (no result: MazF activator, DUSP3 inh, Y pestis TopoI, Vc quorum ag) | CCHF vOTU inh-2 30
CCCCCn1c2c(c(=N)c3ccccc31)CCC2	none
Cc1nc(=O)c(-c2ccccc2)c(C)n1CCCO	none
CCN(CC)c1ccc(N=Cc2c(O)n(-c3ccccc3)c(=O)[nH]c2=O)cc1	CCHF vOTU inh-1 30 | CCHF vOTU inh-2 inactive
COc1ccc(/C=C2\SC(=O)N(CCNC(=O)C3=COCCO3)C2=O)cc1	CCHF vOTU inh-1 36 (no result: DUSP3 inh) | CCHF vOTU inh-2 inactive
CCN1CCCCC(NC(=O)c2ccccc2C)C1=O (centres undefined)	none (no result: MazF activator, DUSP3 inh, Y pestis TopoI, Vc quorum ag)
CCOc1c(Br)cc(C(N)=O)cc1OC	none
COc1ccc(NC(=O)COc2cc(C)cc(C)c2)cc1S(=O)(=O)N1CCCCC1	CCHF vOTU inh-1 30 (no result: DUSP3 inh) | CCHF vOTU inh-2 inactive
COc1ccc(Cl)cc1N=Cc1c(O)c2ccccc2oc1=O	none
Cc1ccc(C2CC(=O)N3CN(c4ccc(Br)cc4)CSC3=C2C#N)o1 (centres undefined)	CCHF vOTU inh-1 30 | CCHF vOTU inh-2 inactive
COc1ccccc1N(C(C)=O)C1=C(Cl)C(=O)c2ccccc2C1=O	CCHF vOTU inh-1 91 (no result: DUSP3 inh) | CCHF vOTU inh-2 83
CC1CN(C(=O)c2cc(-c3ccc(Cl)s3)nc3ccccc23)CC(C)O1 (centres undefined)	none (no result: DUSP3 inh)
CC1CC(C)CN(CCCNS(=O)(=O)c2cc3c(cc2Br)CCN3C(=O)C2CC2)C1 (centres undefined)	none (no result: MazF activator, DUSP3 inh, Y pestis TopoI, Vc quorum ag)
COC(COC(N)=O)C1=C(N2CC2)C(=O)C(C)=C(N2CC2)C1=O (centres undefined)	CCHF vOTU inh-1 32 (no result: DUSP3 inh) | CCHF vOTU inh-2 inactive

Screening results from PubChem.
